According to article PMC5540273 (PLoS ONE, 2017):

Assays:
Conditions in all cases: concentration: 1 μM,replicates: in singlicate; n = 1
SNARK = system: T1, SNARK
T1 construct: gene NUAK2

SNRK = system: SNRK
SRC = system: SRC
SRMS = system: SRMS
SRPK1 = system: SRPK1
SRPK2 = system: SRPK2
SRPK3 = system: SRPK3
STK16 = system: STK16
STK33 = system: STK33
STK36 = system: STK36
STK39 = system: STK39
SYK = system: SYK
SgK110 = system: SgK110
TAK1 = system: T2, TAK1
T2 construct: gene MAP3K7

TAOK1 = system: TAOK1
TAOK2 = system: TAOK2
TAOK3 = system: TAOK3
TBK1 = system: TBK1
TEC = system: TEC
STK35 = system: STK35
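Also: KINOMEscan kinase panel screen.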

SMILES	%Inh (SNARK) [%]	%Inh (SNRK) [%]	%Inh (SRC) [%]	%Inh (SRMS) [%]	%Inh (SRPK1) [%]	%Inh (SRPK2) [%]	%Inh (SRPK3) [%]	%Inh (STK16) [%]	%Inh (STK33) [%]	%Inh (STK36) [%]	%Inh (STK39) [%]	%Inh (SYK) [%]	%Inh (SgK110) [%]	%Inh (TAK1) [%]	%Inh (TAOK1) [%]	%Inh (TAOK2) [%]	%Inh (TAOK3) [%]	%Inh (TBK1) [%]	%Inh (TEC) [%]	%Inh (STK35) [%]
C[C@@H](Oc1cc(-c2cnn(C3CCNCC3)c2)cnc1N)c1c(Cl)ccc(F)c1Cl	96.7	6	83	18	3	0	33	0	0	0	0	8	83	33	31	48	36	65	2	–
O=C(NCCCN1CCOC1=O)c1cnc(NCc2cc(Cl)ccc2Cl)nc1NC1CCCC1	0	5	11	0	39	0	26	15	0	10	0	15	0	0	0	10	0	24	18	13
Nc1nc(Nc2ccccc2)cc(-c2ccc3c(N)n[nH]c3c2)n1 [GSK2225749]	21	0	0	0	80	2	83	59	14	24	0	0	0	36	32	2	23	28	0	0
Cl.Cl.NC[C@H](Cc1ccc(C(F)(F)F)cc1)NC(=O)c1cc(Br)c(-c2ccnc3[nH]ccc23)s1 [GSK1487252]	91.5	0	0	0	47	0	0	16	96.8	0	7	10	75	11	2	0	0	4	8	0
Cl.Cl.Nc1nc(-c2ccc3c(N)n[nH]c3c2)cc(N2CCCC(NC(=O)c3ccccc3)C2)n1 (stereo not drawn) [GSK2286775]	21	0	0	0	56	0	53	31	0	0	0	0	0	0	0	0	0	76	6	0
CC(C)Nc1cc(-c2ccc3c(N)n[nH]c3c2)nc(N)n1 [GSK2221681]	17	0	0	0	69	0	43	19	0	0	3	3	0	2	4	0	0	35	0	0
Cc1n[nH]c2ccc(-c3cc(OC[C@@H](N)Cc4ccccc4)cnc3-c3ccoc3)cc12.O=C(O)C(F)(F)F.O=C(O)C(F)(F)F [GSK507358]	18	0	10	0	61	4	34	6	73	0	0	0	0	97.9	92.4	5	74	18	0	95.9
CCn1c(-c2nonc2N)nc2c(C#CC(C)(C)O)nc(OCCN)cc21.Cl.Cl [GSK902056]	11	0	0	0	0	7	17	0	0	0	17	0	0	0	0	0	0	0	1	0
Cc1occc1-c1nc(N)c(OC[C@@H](N)Cc2c[nH]c3ccccc23)cc1-c1cc2c(C)n[nH]c2cn1 [GSK1660450]	96.9	0	95.6	0	71	0	56	3	84	67	4	0	0	97.2	99.6	89	99.6	6	0	28
O=C(NCCNc1ccnc(NCc2ccc(F)cc2)n1)c1cc2ccccc2s1 [GSK1379944]	31	0	4	0	13	0	0	78	0	2	1	14	17	0	0	14	0	19	21	0
Cl.Oc1cc(-c2nc(-c3ccccc3)[nH]c2-c2ccncc2)ccc1Cl [SB-386023]	24	0	88	12	0	0	5	7	0	53	0	0	32	9	11	29	5	10	1	0
C=CC(=O)Nc1cc2c(Nc3ccc(F)c(Cl)c3)ncnc2cc1OCCCN1CCOCC1 [GW781483]	0	14	71	0	4	32	–	0	8	–	22	6	0	20	0	0	0	0	39	–
Cc1cc2cn[nH]c2cc1-c1cccc2c(N)c(C(N)=O)nnc12	62	11	17	35	49	14	34	0	0	0	47	20	0	69	83	37	39	47	94.9	0
CNC(=O)c1ccccc1Sc1ccc2c(/C=C/c3ccccn3)n[nH]c2c1	77	9	4	0	82	12	21	12	0	24	0	5	0	15	0	0	0	36	0	25
Cc1ccc(-n2nc(C(C)(C)C)cc2NC(=O)Nc2ccc(OCCN3CCOCC3)c3ccccc23)cc1 [GW839464]	0	0	0	8	64	0	29	6	21	0	0	9	22	76	0	1	0	31	34	0
C[C@H]1Oc2cc(cnc2N)-c2c(nn(C)c2C#N)CN(C)C(=O)c2ccc(F)cc21	0	0	43	0	9	0	12	0	8	12	0	38	21	0	0	13	0	33	0	1
C[C@@H]1CCN(C(=O)CC#N)C[C@@H]1N(C)c1ncnc2[nH]ccc12	73	15	0	0	39	18	1	0	0	0	0	–	50	–	0	0	0	10	39	0
NC(=O)c1cc(-c2ccccc2)cc2c(C3CCNCC3)c[nH]c12 [GSK301362]	91.8	0	0	0	58	0	0	8	0	3	15	34	0	0	95.8	28	90	12	24	49
Cc1cc(C(=O)Nc2ccc(Oc3ccc4nc(NC(=O)C5CC5)cn4n3)cc2)nn1-c1ccccc1	0	0	34	0	8	33	30	18	0	0	7	22	0	0	0	1	0	57	37	0
CN(C)CC(O)COc1ccc(Nc2nccc(-c3cnn4nc(N5CCOCC5)ccc34)n2)cc1 (stereo not drawn) [GW767488]	93.6	31	5	100	76	8	80	98.7	54	56	79	4	0	63	59	34	37	58	7	5
Cc1ccc2c(-c3ccncc3)c(-c3ccc(F)cc3)nn2c1.Cl [GW461484]	4	0	7	5	0	17	0	8	14	53	21	26	0	70	0	0	0	21	0	0
CCN(CC)CCCCNc1ncc2cc(-c3c(Cl)cccc3Cl)c(NC(=O)NC(C)(C)C)nc2n1	42	12	100	31	35	8	0	4	0	77	0	11	25	57	99.2	99.5	99.5	0	0	15
CN(C)CCOc1ccc(-c2cc(-c3c[nH]nc3-c3ccccn3)ccn2)cc1 [GW835314]	19	80	20	0	0	0	19	75	0	47	0	26	0	26	23	0	0	18	13	0
CC(C)N1C(=O)Cc2cc(Nc3ncc(C(F)(F)F)c(NCc4cccc(S(C)(=O)=O)c4)n3)ccc21	82	13	0	0	55	3	24	94.7	0	0	33	87	0	70	0	0	0	86	10	4
CCN(CC)CCOc1ccc(Nc2ncc3cc(-c4c(Cl)cccc4Cl)c(=O)n(C)c3n2)cc1 [SB-601273]	92.6	7	100	90.8	50	70	9	53	62	99.5	60	89	84	65	99.1	99.4	99.9	42	89	98.8
COc1ccc(C[C@@H](CN)NC(=O)c2cc(Br)c(-c3ccnc4[nH]ccc34)s2)cc1.Cl.Cl [GSK1389063]	98.2	0	36	0	86	0	28	55	99.2	0	16	39	85	75	87	27	60	1	0	14
Cl.Cl.NC[C@H](CC1CCCCC1)NC(=O)c1cc(Br)c(-c2ccnc3[nH]ccc23)s1 [GSK1581427]	90.5	0	28	0	82	14	87	27	89	0	6	19	82	0	42	0	4	1	0	23
